Rv3671c protease – inhibitors of M. tuberculosis serine protease Rv3671c. 320,000 tested, 0.048% active. inhibition, % at 5.96 µM. P9WHR9; in the data active means inhibition above about 38%;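 further: extracellular domain of Rv3671c used as enzyme; 0% = enzyme with DMSO and 100% = no enzyme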
GDH-TPI counter – counter-screen for M. tuberculosis FBA inhibitors: GDH-TPI coupled enzymes. GDH-TPI coupled enzyme counterscreen, NADH absorbance. inhibition, % at 4.8 µM. 360,000 tested, 1.2% active; in the data active means inhibition above about 30%;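 further: 0% = DMSO wells and 100% = wells lacking the enzyme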
Mtb UGM inh – Mtb UDP-galactopyranose mutase inhibition. P9WIQ1. purified UGM, fluorescence polarization probe displacement. inhibition, % at 10 µM. 320,000 tested, 0.06% active. AID 504406; in the data active means inhibition above about 10%, passing the limit was not always enough
Mtb bLac sens – beta-lactam sensitization of Mtb H37Rv | M. tuberculosis H37Rv growth with meropenem, percent inhibition | inhibition, % at 25 µM | 330,000 tested, 0.27% active | AID 434955; call rule not given here;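 further: growth measured after seven days incubation then overnight dye step; 0% = bacteria only wells and 100% = bacteria with antibiotic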
RecA splice inh – blocks M. tuberculosis RecA intein splicing | cell-free RecA intein splicing, fluorescence | 290,000 tested, 0.75% active | P9WHJ3 | inhibition, % (test concentration not listed); in the data active means inhibition above about 30%;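 further: 0% = vehicle wells and 100% = reference inhibitor control wells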
Target sequence (P9WHJ3 whole entry, looked up, canonical isoform): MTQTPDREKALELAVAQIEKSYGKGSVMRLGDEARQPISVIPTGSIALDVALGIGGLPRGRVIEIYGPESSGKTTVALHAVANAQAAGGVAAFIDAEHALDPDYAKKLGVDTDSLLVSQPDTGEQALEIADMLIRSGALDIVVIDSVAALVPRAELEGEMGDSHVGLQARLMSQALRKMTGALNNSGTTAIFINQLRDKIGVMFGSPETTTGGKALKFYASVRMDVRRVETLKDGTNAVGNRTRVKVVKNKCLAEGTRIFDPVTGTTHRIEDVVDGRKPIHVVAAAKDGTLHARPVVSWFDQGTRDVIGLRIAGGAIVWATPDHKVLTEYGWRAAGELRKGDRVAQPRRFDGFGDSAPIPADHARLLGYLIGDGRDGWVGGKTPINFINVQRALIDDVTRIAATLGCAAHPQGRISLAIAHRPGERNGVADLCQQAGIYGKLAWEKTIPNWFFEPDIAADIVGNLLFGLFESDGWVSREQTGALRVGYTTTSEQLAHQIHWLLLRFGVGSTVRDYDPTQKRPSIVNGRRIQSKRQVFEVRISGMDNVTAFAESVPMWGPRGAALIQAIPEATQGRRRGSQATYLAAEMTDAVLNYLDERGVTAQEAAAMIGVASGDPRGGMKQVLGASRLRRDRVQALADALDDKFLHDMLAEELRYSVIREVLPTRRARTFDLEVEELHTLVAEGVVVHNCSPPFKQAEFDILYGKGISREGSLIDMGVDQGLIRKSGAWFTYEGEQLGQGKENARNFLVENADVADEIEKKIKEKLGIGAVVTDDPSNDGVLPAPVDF
FBA Mtb inh – Mtb fructose-bisphosphate aldolase inhibition; 360,000 tested, 2.3% active; purified M. tuberculosis FBA, fluorescence read-out; P9WQA3; AID 588726; inhibition, % at 1 µM; in the data active means inhibition above about 27%;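 further: 0% = vehicle and 100% = reference inhibitor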
The depositor's hits bear a star; ? = inconclusive; . = not tested or not shown; + = active, no number. Sampled rows, rich in hits. Any-hit rate of the full collection: about 4%.

SMILES | Rv3671c protease | GDH-TPI counter | Mtb UGM inh | Mtb bLac sens | RecA splice inh | FBA Mtb inh
Cc1cc(=O)oc2c3c(cc(OCC(=O)NCCC(=O)O)c12)OC(C)(C)CC3 | . | 25.3 | 2.5 | 2.3 | -1.9 | +
COc1ccc(C(=O)N/C(=C\c2ccccc2)C(=O)Nc2ccc(C(=O)O)cc2)cc1 | . | 7.2 | -0.7 | 6.1 | -1.2 | -2.1
CN1CCN(CCCNCc2cn(CCC#N)c3ccccc23)CC1 | 0.1 | -0.4 | 3.7 | 3.0 | 0.5 | 3.6
CCn1c(=O)n(C)c2c(=O)n(C)c(=O)n(C)c21 | . | 6.8 | . | . | . | 0.0
COc1ccc(OC)c(C2Nc3ccccc3NC3=C2C(=O)CC(C)(C)C3)c1 (stereo unspecified) | 9.9 | 19.5 | -2.0 | -31.1 | 0.2 | -0.8
NS(=O)(=O)c1cc(C(=O)OCC(=O)N2CCc3ccccc3C2)ccc1Cl | -3.1 | 4.4 | 4.7 | -6.5 | . | 6.5
CCc1[nH]nc2c1C(Cc1ccccc1)C(C#N)=C(N)O2 (stereo unspecified) | 2.5 | 1.7 | 1.0 | 1.7 | 59.1* | 5.6
COc1ccc(Cn2c(=N)c(C(=O)NCC3CCCO3)cc3c(=O)n4ccccc4nc32)cc1 (stereo unspecified) | -10.5 | 14.7 | 2.6 | -7.0 | -12.1 | 8.6
COc1ccccc1OCCN1C(=O)S/C(=C\c2ccco2)C1=O | 1.4 | 34.3* | -1.2 | -2.7 | 2.9 | -7.9
O=C(OCCCOC(=O)c1ccc([N+](=O)[O-])o1)c1ccc([N+](=O)[O-])o1 | -16.4 | -2.9 | -1.9 | 100.0 | -3.9 | -2.2
CCC(=O)Nc1cccc(-c2nc3ccccc3o2)c1 | 6.3 | 0.0 | -1.6 | 4.0 | 1.1 | 10.7
Cc1cccc(C(=O)NC2CCCCCCC2)c1 | 6.8 | -0.7 | 0.4 | -3.2 | 2.2 | 0.3
COc1cc(/C=N/n2nnnc2N)ccc1O | 0.4 | 43.6* | -0.1 | -2.0 | -4.0 | 2.3
COc1ccc(OCc2cc(/C=N\NC(=O)c3ccccc3)ccc2OC)cc1 | -48.3 | 19.5 | 1.4 | -10.3 | 2.7 | 0.8
CCCCCC(=O)c1ccc(O)cc1O | 1.9 | 23.2 | 0.3 | 90.7 | -0.2 | 1.0
Cc1nn(C(C)C(=O)NCc2ccco2)c(C)c1[N+](=O)[O-] (stereo unspecified) | 5.1 | -2.6 | -3.2 | -0.4 | 1.5 | 4.1
CCOC(=O)C(C)Sc1ncnc2c1nnn2-c1ccc(F)cc1 (stereo unspecified) | -8.6 | 5.1 | 1.7 | 99.5 | 36.9* | 1.1
CCc1ccc(NC(=O)NCC2CCN(c3ccc(OC)cc3)C2)cc1 (stereo unspecified) | -0.2 | 8.6 | -1.1 | 1.1 | -2.4 | 0.7
Cn1ccc2c(-c3ccc(C(=O)O)cc3)cc3c(c21)C1CCC3C1 (stereo unspecified) | . | . | . | . | . | +
CSc1ccc(C2C(C(=O)c3ccco3)=C(O)C(=O)N2c2nnc(SC)s2)cc1 (stereo unspecified) | -2.8 | 3.5 | 1.4 | 1.1 | 1.1 | 3.5
C[C@@H]1CN([C@H](C)CO)C(=O)CCCn2nncc2CO[C@H]1CN(C)S(=O)(=O)c1cccc(C#N)c1 | . | -2.4 | . | . | . | 5.4
O=C(Nc1cccc(-c2nc3ncccc3o2)c1)c1ccccc1 | -1.3 | -7.7 | -3.3 | 42.6 | 1.1 | -0.2
Cc1cc(OCc2nn[nH]n2)c2c(-c3ccccc3)cc(=O)oc2c1 | 3.3 | -9.5 | 1.5 | -3.5 | 0.1 | 3.8
COc1ccc(CC(=O)N/N=C(/C)CC(=O)N(C)c2ccccc2)cc1 | 0.6 | 1.5 | -2.4 | -5.4 | 30.1* | 4.2
CCOc1ccc(NC(=O)CN(C)C(=O)c2ccccc2CCc2ccccc2)cc1OCC | 8.0 | 13.6 | 0.1 | -7.8 | 1.0 | 3.4
SMILES | Rv3671c protease | GDH-TPI counter | Mtb UGM inh | Mtb bLac sens | RecA splice inh | FBA Mtb inh
Cc1ccc(OCC(=O)Nc2ccon2)c([N+](=O)[O-])c1 | 0.8 | 13.4 | 2.0 | -14.8 | -1.4 | 0.5
NC(=O)CN1C(=O)C(=O)N(Cc2cccc(C(F)(F)F)c2)C1=O | 8.9 | -13.9 | -1.4 | 0.0 | 0.0 | 0.6
Cn1c(=O)n(C)c2cc(/C=N/NC(=S)NCc3ccccc3)ccc21 | -1.8 | 34.0* | 0.7 | -0.2 | 1.8 | 0.7
CSCC[C@H](NC(=O)[C@@H]1Cc2ccccc2CN1)C(=O)NC[C@H]1CC[C@H](C(=O)O)CC1 | -5.8 | 1.4 | 1.7 | -2.8 | 2.3 | 0.8
Cn1cccc1/C=N/NC(=O)c1cccnc1 | 3.7 | 47.5* | 1.1 | 3.8 | -0.3 | -2.1
Cc1cc(C)n2c(SCC(O)=C(C#N)c3nc4ccccc4[nH]3)nnc2n1 | . | 21.1 | . | . | . | 1.6
Cc1csc(NC(=O)CSCC(=O)O)c1-c1nc2ccccc2s1 | -5.4 | 34.6* | 4.3 | 43.1 | -0.9 | -0.1
Cc1cccc(N(CC(=O)NC(C)C)C(=O)CCC(=O)Nc2nccs2)c1 | -9.0 | -11.4 | 0.3 | -2.0 | -2.0 | -1.4
CC(=O)Cc1nsc(NC(=O)c2ccc(-c3cc(Cl)ccc3Cl)o2)n1 | -50.7 | 45.9* | 0.4 | 0.0 | 1.2 | 10.5
CN1CCN(c2ncnc3c2ncn3[C@H]2CN(Cc3ccc(-c4ccccc4)cc3)C[C@@H](CO)O2)CC1 | . | -3.6 | . | . | . | -3.5
COC(=O)c1ccc(Oc2c(C)oc3c(CN4CCN(C)CC4)c(O)ccc3c2=O)cc1 | -0.4 | 21.6 | -2.0 | ? | -3.6 | +
CCn1cc(C(=O)NCc2cccc(F)c2)c(=O)c2cc(F)c(N3CCN(C(=O)c4ccco4)CC3)cc21 | -23.4 | 1.1 | -0.6 | 99.0 | 3.3 | 38.2*
Cc1ccc(N(O)C(=O)NCCCCNC(=O)N(O)c2ccc(C)cc2)cc1 | 6.9 | -1.5 | -0.2 | ? | -6.0 | -4.3
COc1ccc(-c2nn(-c3ccccc3)cc2/C=N/NC(=O)c2cccc(S(=O)(=O)Nc3ccccc3Cl)c2)cc1 | -164.2 | 31.8* | -1.0 | 4.2 | 1.1 | 0.8
CC(=O)Oc1cc2oc(=O)cc(C)c2cc1Cl | -6.0 | 10.8 | 1.6 | 3.8 | -78.9 | +
COc1ccccc1/C=C/C=N/NC(=O)c1cc(-c2ccco2)[nH]n1 | -11.2 | 32.2* | 2.2 | 87.6 | 9.8 | -0.7
Cc1cc(N(C)Cc2ccccc2)nc2cc(O)ccc12 | 0.5 | 8.9 | 1.6 | 8.0 | -110.4 | +
CN(Cc1cnc2nc(N)nc(N)c2n1)c1ccc(C(=O)NC(CCC(=O)O)C(=O)O)cc1C(F)(F)F (stereo unspecified) | . | 20.7 | . | . | . | 33.1*
COc1ccc(C(=O)c2oc3ccccc3c2NC(C)=O)cc1 | -19.4 | 32.9* | 1.0 | 10.8 | -4.5 | -0.3
O=C(O)c1ccc(-c2nc(-c3ccccc3)c(-c3ccccc3)[nH]2)cc1 | 3.8 | 29.7 | -3.7 | 11.7 | 5.0 | +
O=C(O)c1cccc(N/N=C/c2cccc3ccccc23)c1 | 6.3 | 10.7 | 0.9 | 3.3 | -1.7 | 4.2
COC(=O)C1CCN(C(=O)COc2ccc(S(=O)(=O)N3CCOCC3)cc2Cl)CC1 | 1.1 | 4.3 | -0.7 | -0.2 | . | 0.0
COc1ccc(S(=O)(=O)Nc2ccccc2)cc1 | 1.8 | -1.5 | 3.1 | -2.7 | 1.9 | -0.1
